Inconclusive results are not listed. Activity calls are given as the source filed them. Unless noted, calls come from the whole dose curve; as a rule, active = well fitted curve in the direction sought with a large enough effect in the repeat runs; inconclusive = weak or mixed curves; inactive = no such curve, though single readings can be large; an effect the other way counts as inactive or inconclusive.
Columns and labels:
[1] = qHTS assay to identify small molecule antagonists of the vitamin D receptor (VDR) signaling pathway - cell viability counter screen (AID 743225); note: % is set by controls: 0 for no effect and ±100 for the full control effect; nearly all actives have a fitted effect of over 50% in size
Outline: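 VDR-UAS-bla HEK 293T cells were plated and incubated 4 h at 37C, then dosed with compound plus 3 nM (final) 1-alpha,25-dihydroxyvitamin D3 for 16 h. After the 2 h beta-lactamase read, viability in the same wells was read as CellTiter-Glo luminescence after 30 min at room temperature.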

[2] = qHTS assay to identify small molecule agonists of the endoplasmic reticulum stress response signaling pathway (AID 1159516; active = well fitted activation curve with a large enough effect in the signal ratio in the repeat runs, not every such curve was filed as active; the % refers to the signal ratio; note: potency is the fitted concentration of half-maximal effect; for activation: % is set by controls: 0 for no effect and ±100 for the full control effect)
Outline: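 ER stress element reporter (bla) in HeLa. 1,500 cells/well, overnight attachment; 5 hr compound; 2 hr RT substrate; dual-emission fluorescence.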

[3] = qHTS assay to identify small molecule agonists of the endoplasmic reticulum stress response signaling pathway - cell viability counter screen (AID 1159517; calls by dose curve;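 note: HeLa cells carrying an ER stress response element beta-lactamase reporter; series mostly up to about 61 µM; % is set by controls: 0 for no effect and ±100 for the full control effect; nearly all actives have a fitted effect of over 50% in size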)
Outline: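 CellTiter-Glo was added to wells already read for beta-lactamase FRET, and luminescence was recorded 30 min later. Cells: ESRE-bla HeLa, 1,500 per well, compound exposure 5 hr at 37 C.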

[4] = qHTS assay to identify small molecule antagonists of the retinoid-related orphan receptor gamma (ROR-gamma) signaling pathway - cell viability counter screen (AID 1159520); note: % is set by controls: 0 for no effect and ±100 for the full control effect; nearly all actives have a fitted effect of over 50% in size
Outline: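 Tet-on ROR gamma CHO cells (1,000/well) were plated 4 hr, given compounds in DMSO for 2 hr at 37 C, then induced with 1 uM final doxycycline for 16 hr. Viability was read as ATP by CellTiter-Glo luminescence after 30 min.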

[5] = target: Nuclear receptor ROR-gamma (Homo sapiens) (UniProt P51449); test: qHTS assay to identify small molecule antagonists of the retinoid-related orphan receptor gamma (ROR-gamma) signaling pathway (AID 1159521; note: nearly all actives have a fitted effect of over 50% in size; note: potency is the fitted concentration of half-maximal effect;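 for activity change, negative = inhibition: CHO cells with doxycycline inducible ROR-gamma driving an RORE luciferase reporter; top concentration of the series differs between compounds; % is set by controls: 0 for no effect and ±100 for the full control effect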)
Outline: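 Tet-on ROR-gamma CHO cells with ROR response element-luciferase reporter; compounds added 2 hr before 1 uM doxycycline induction, then 16 hr at 37 C. Antagonism scored as decreased ONE-Glo luminescence.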

[6] = qHTS assay to identify small molecule agonists of the AP-1 signaling pathway - cell viability counter screen (AID 1159525; calls by dose curve; note: nearly all actives have a fitted effect of over 55% in size)
Outline: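 ME-180 AP-1-bla, 2500 cells/well, Opti-MEM + 0.5% dialyzed FBS; overnight 37 °C; cpd 15-pt titration, 5 h 37 °C; CellTiter-Glo 30 min RT; luminescence read; normalised to TOAB and DMSO controls.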

[7] = qHTS assay to identify small molecule agonists of the AP-1 signaling pathway (AID 1159526; calls by dose curve; note: % is set by controls: 0 for no effect and ±100 for the full control effect)
[8] = qHTS assay to identify small molecule agonists of the vitamin D receptor (VDR) signaling pathway - cell viability counter screen (AID 743224); note: nearly all actives have a fitted effect of over 50% in size; note: potency is the fitted concentration of half-maximal effect
Outline: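 VDR-bla cell line, quantitative HTS format; 16 h compound incubation (37C, 5% CO2); ATP-based CellTiter-Glo luminescence measured in the reporter assay wells.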

[9] = target: Retinoic acid receptor RXR-alpha (Homo sapiens) (UniProt P19793); test: qHTS assay to identify small molecule agonists of the RXR signaling pathway (AID 1159527; calls by dose curve; note: % is set by controls: 0 for no effect and ±100 for the full control effect; nearly all actives have a fitted effect of over 35% in size)
Sequence of Retinoic acid receptor RXR-alpha (Homo sapiens) (P19793 whole entry, looked up): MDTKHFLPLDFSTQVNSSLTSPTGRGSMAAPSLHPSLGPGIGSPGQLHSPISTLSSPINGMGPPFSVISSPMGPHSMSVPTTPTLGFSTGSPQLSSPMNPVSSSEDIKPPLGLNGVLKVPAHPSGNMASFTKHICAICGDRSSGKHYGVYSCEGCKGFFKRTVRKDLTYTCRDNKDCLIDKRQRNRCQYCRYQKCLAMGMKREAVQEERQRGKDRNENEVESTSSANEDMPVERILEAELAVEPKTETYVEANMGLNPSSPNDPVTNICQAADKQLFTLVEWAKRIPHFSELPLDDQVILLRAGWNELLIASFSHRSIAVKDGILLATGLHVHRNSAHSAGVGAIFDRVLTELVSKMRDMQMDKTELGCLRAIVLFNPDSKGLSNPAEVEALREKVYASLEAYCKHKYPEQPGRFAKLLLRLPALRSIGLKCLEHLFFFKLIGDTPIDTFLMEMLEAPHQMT
Outline: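 GeneBLAzer RXR-alpha-UAS-bla HEK 293T cells in 2% charcoal-stripped FBS medium were exposed to compounds for 16 hr at 37 C in agonist mode. Beta-lactamase reporter read as 460/530 nm FRET ratio after 2 hr substrate loading.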

Nc1nc(N)c(-c2ccccc2)s1
inactive: Potency [1] | Potency [2] | outcome [3] | Potency [4] | Potency [5] | Potency [6] | Potency [7]

Oc1ccc(O)c2c(O)cccc12
inactive: Potency [8] | Potency [1] | Potency [2] | outcome [3] | Potency [4] | Potency [5] | Potency [6] | Potency [9]

Cc1cccc(OCCOc2cccc(C)c2)c1
inactive: Potency [8] | Potency [2] | outcome [3] | Potency [4] | Potency [5] | Potency [6] | Potency [7]

O=C(O)COC(=O)Cc1ccccc1Nc1c(Cl)cccc1Cl
inactive: Potency [8] | Potency [1] | outcome [3] | Potency [4] | Potency [5] | Potency [6] | Potency [7]

OCC1CC2CC1C1CCC(CO)C21 (stereo unspecified)
inactive: Potency [8] | Potency [2] | outcome [3] | Potency [4] | Potency [6] | Potency [7]

O=C(O)c1cccc(N(Cc2cccnc2)c2ccc(OC(F)F)c(OC(F)F)c2)c1
inactive: Potency [8] | Potency [1] | Potency [2] | outcome [3] | Potency [4] | Potency [6] | Potency [7]
active: Potency [5] 30.6 µM

O=C(O)Cc1sc(-c2ccccc2)nc1-c1ccc(Cl)cc1
inactive: Potency [8] | Potency [1] | Potency [2] | outcome [3] | Potency [4] | Potency [6]

CCOC(=O)[C@H](CCc1ccccc1)N[C@H]1CCc2ccccc2N(CC(=O)O)C1=O
inactive: outcome [3] | Potency [4] | Potency [6] | Potency [9]
active: Potency [8] 21.1 µM | Potency [2] 21.3 µM

Cn1c(=O)c2c(ncn2CC(O)CO)n(C)c1=O (stereo unspecified)
inactive: Potency [8] | Potency [2] | outcome [3] | Potency [4] | Potency [6] | Potency [7]

CC1(C)CCC(C)(C)c2cc(NC(=O)c3ccc(C(=O)O)cc3)ccc21
inactive: Potency [8] | Potency [1] | Potency [2] | outcome [3] | Potency [4] | Potency [6]

C=CC[N+]1([C@H]2C[C@H]3[C@@H]4CC[C@H]5C[C@H](OC(C)=O)[C@@H](N6CCCCC6)C[C@]5(C)[C@H]4CC[C@]3(C)[C@H]2OC(=O)CC)CCCCC1
inactive: Potency [8] | Potency [2] | outcome [3] | Potency [4] | Potency [5] | Potency [6] | Potency [7] | Potency [9]

CN1CCN(C2=Nc3ccccc3Sc3ccc(Cl)cc32)CC1
inactive: Potency [8] | Potency [1] | Potency [2] | outcome [3] | Potency [4] | Potency [5] | Potency [6] | Potency [9]

CC(=O)/C(C)=C/C1C(C)=CCCC1(C)C (stereo unspecified)
inactive: Potency [8] | Potency [1] | Potency [2] | outcome [3] | Potency [4] | Potency [5] | Potency [6] | Potency [7]

CC(CN)CCCN (stereo unspecified)
inactive: Potency [8] | Potency [1] | Potency [2] | outcome [3] | Potency [4] | Potency [6] | Potency [7]

ClC(Cl)(Cl)c1ccc(C(Cl)(Cl)Cl)cc1
inactive: Potency [8] | Potency [1] | outcome [3] | Potency [4] | Potency [5] | Potency [6]

OC(CCN1CCCCC1)(c1ccccc1)C1CCCCC1 (stereo unspecified)
inactive: Potency [8] | Potency [1] | outcome [3] | Potency [4] | Potency [5] | Potency [6]

NCCCN(CCO)CCO
inactive: Potency [8] | Potency [1] | Potency [2] | outcome [3] | Potency [4] | Potency [5] | Potency [6] | Potency [9]

CN(C)CCCNCCCN
inactive: Potency [8] | Potency [1] | Potency [2] | outcome [3] | Potency [4] | Potency [5] | Potency [6] | Potency [7]

CC1=CC(=O)/C(=C(/C)O)C(=O)O1
inactive: Potency [8] | Potency [1] | Potency [2] | outcome [3] | Potency [4] | Potency [5] | Potency [6] | Potency [7]

CCCCOc1cc(C(=O)OCCN(CC)CC)ccc1N
inactive: Potency [1] | Potency [2] | outcome [3] | Potency [4] | Potency [5] | Potency [6] | Potency [9]

NC(=S)N/N=C/c1cccnc1
inactive: Potency [1] | Potency [2] | outcome [3] | Potency [4] | Potency [6] | Potency [7]

O=C(C(=O)c1ccc(Br)cc1)c1ccc(Br)cc1
inactive: Potency [8] | Potency [1] | Potency [2] | outcome [3] | activity, negative = cytotoxicity [4] -5.42% [at 19 µM] | activity change, negative = inhibition [5] 2.45% [at 19 µM] | viability change, negative = cytotoxic [6] 10.5% [at 15.8 µM] | activation [9] -4.31% [at 15.8 µM]

c1ccc(CNCc2ccccc2)cc1
inactive: Potency [1] | Potency [2] | outcome [3] | Potency [4] | Potency [6] | Potency [7]

COCCOCCOCCOCCOC
inactive: Potency [8] | Potency [1] | Potency [2] | outcome [3] | Potency [4] | Potency [5] | Potency [6] | Potency [7]

Cc1ccc(O)c([C@H](CCN(C(C)C)C(C)C)c2ccccc2)c1
inactive: Potency [2] | outcome [3] | Potency [4] | Potency [5] | Potency [6] | Potency [9]

CCc1nn(C2CCCCC2)c2cc(C3(C#N)CCC(C(=O)O)CC3)ccc12 (stereo unspecified)
inactive: Potency [8] | Potency [1] | outcome [3] | Potency [4] | Potency [6] | Potency [9]
active: Potency [5] 27.3 µM

CCN(CC)CCOC(=O)C1(c2ccccc2)CCCC1
inactive: Potency [1] | Potency [2] | outcome [3] | Potency [4] | Potency [5] | Potency [6] | Potency [7] | Potency [9]

COc1ccccc1OC(=O)Oc1ccccc1OC
inactive: Potency [8] | Potency [1] | Potency [2] | outcome [3] | Potency [4] | Potency [5] | Potency [6] | Potency [7]

CC(=O)O[C@@H]1C(=O)O[C@@H]2[C@H]1OC(=O)[C@@H]2OC(C)=O
inactive: Potency [1] | Potency [2] | outcome [3] | Potency [4] | Potency [5] | Potency [6] | Potency [7]

CCCCCCCCCC=O
inactive: Potency [8] | Potency [2] | outcome [3] | Potency [4] | Potency [5] | Potency [6] | Potency [7]

COc1ccc([C@@H]2Sc3ccccc3N(CCN(C)C)C(=O)[C@@H]2OC(C)=O)cc1
inactive: Potency [8] | Potency [2] | outcome [3] | Potency [4] | Potency [5] | Potency [6] | Potency [7]

O=C1Nc2cc(Cl)ccc2Oc2ccccc21
inactive: outcome [3] | Potency [4] | Potency [5] | Potency [6] | Potency [9]

N#Cc1cc2ccccc2c2ccccc12
inactive: Potency [8] | Potency [2] | outcome [3] | Potency [4] | Potency [5] | Potency [6] | Potency [9]
